# D1 ag: human D1 receptor agonism; P21728; HEK293 T-REx D1 cells, calcium flux, agonist mode; activation, % at 2 µM; actives 1% (n = 360,000); note: 0% is about no effect
#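 Inducible HEK293 T-REx D1 cells, force-coupled to calcium signalling, were plated at 4000 cells/well with tetracycline and held overnight at 30 C. After no-wash calcium dye loading, compound-evoked calcium rise over 180 s flagged agonists.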
# TRHR agonist: TRH receptor (human) agonism | P34981 | TRHR cells, calcium flux fluo-8, FDSS agonist mode | activation, % at 2 µM | actives 0.18% (n = 360,000); note: 0% is about no effect
# Target sequence (P34981 whole entry, looked up): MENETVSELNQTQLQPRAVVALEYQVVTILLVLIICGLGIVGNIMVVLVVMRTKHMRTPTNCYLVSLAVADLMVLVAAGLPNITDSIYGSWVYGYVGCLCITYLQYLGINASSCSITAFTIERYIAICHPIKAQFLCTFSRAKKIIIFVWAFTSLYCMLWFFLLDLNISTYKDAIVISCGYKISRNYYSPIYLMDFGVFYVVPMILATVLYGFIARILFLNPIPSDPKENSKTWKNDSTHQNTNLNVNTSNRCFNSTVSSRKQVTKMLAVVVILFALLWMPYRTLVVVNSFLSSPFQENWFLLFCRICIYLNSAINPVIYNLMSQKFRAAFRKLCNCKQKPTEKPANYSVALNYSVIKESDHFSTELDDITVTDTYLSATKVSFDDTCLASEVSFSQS
#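 TRHR-expressing cells, plated overnight in medium with 10% serum, were loaded with fluo-8 calcium dye at room temperature. After a 10 s baseline, library compound was pin-added and calcium release was recorded kinetically (ex 480/em 530) as agonist response.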
# D1 antagonist: human D1 dopamine receptor antagonism. HEK293 TREx D1 cells, calcium flux, dopamine EC80; stronger effect = lower value. activity change, negative = inhibition, % at 10 µM. actives 3.2% (n = 360,000). AID 504652; in the data active = activity change below about -30%; note: % is set by controls: 0 for no effect and ±100 for the full control effect
#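 Tetracycline-induced HEK293 T-REx cells with force-coupled D1 receptor were loaded with a no-wash calcium dye. Compound was added after a 10 s baseline and read kinetically for 180 s; EC80 dopamine was then added and calcium flux followed another 180 s.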
# TRHR enhancer: allosterically enhances the human TRH receptor. enhancement, % at 2 µM. AID 493056. actives 0.66% (n = 360,000). TRHR cells, fluo-8 calcium fluorescence, EC20 TRH enhancement. P34981; in the data active = enhancement above about 30%; note: 0% is about no effect
#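 TRHR-expressing cells loaded with fluo-8 calcium dye were read kinetically (ex 480/em 530) during compound addition, then stimulated with an EC20 of TRH (10 nM final). Enhancement of the Gq-mediated intracellular calcium response was scored.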
# D1 PAM: enhances dopamine response at the human D1 receptor; P21728; HEK293 TREx D1 cells, calcium flux, dopamine EC20 potentiation; potentiation, % at 10 µM; actives 0.036% (n = 360,000); AID 504651; in the data active = potentiation above about 30%; note: 0% is about no effect
# The depositor's hits bear a star; . = no result given. Compounds with a hit are over-represented: about 4.7% of the library has one in this group of screens. Cut-off read from the data, not from the text of the source, unless noted: active = activation above about 30%; inactive = the rest.
SMILES,D1 ag,TRHR agonist,D1 antagonist,TRHR enhancer,D1 PAM
CCCCC(=O)Nc1ccc(C(=O)Nc2ccc(OC)cc2[N+](=O)[O-])cc1,41*,13,-18,8,-2
CCc1ccc(NC(=O)CSc2nc3nccnc3c(=O)n2CCc2c[nH]c3ccccc23)cc1,10,0,5,9,1
CCNC(=S)Nc1cccc([N+](=O)[O-])c1,9,0,-13,-4,-6
COc1ccc(C(=O)Nc2ccc(NC(=O)C3CC3)nc2)cc1,1,0,1,1,5
COc1cc(NC(=O)Cc2cccs2)cc(OC)c1,2,0,-33*,1,15
c1ccc(NC2=NCCN2CCCC2CCCCC2)cc1,33*,1,-5,-2,-3
Cc1ccc(NC(=O)c2oc3ccccc3c2NC(=O)C23CC4CC(CC(C4)C2)C3)cc1,4,1,-7,2,-2
Cc1cccc2cncc(OCc3nnc(SC(F)F)n3C)c12,1,0,10,41*,-1
Cc1cccc(C(=O)NCC(=O)OC(C(=O)Nc2cc(C(F)(F)F)ccc2Cl)c2ccccc2)c1 (stereo not drawn),7,2,-30*,-7,-6
Cc1ccc([N+](=O)[O-])c2c1C(N1CC(C)OC(C)C1)C(C)(C)O2 (stereo not drawn),1,0,3,1,-3
CC(=O)Nc1ccc(NC(=O)c2cc([N+](=O)[O-])cc([N+](=O)[O-])c2)cc1,2,1,-4,38*,-7
Cc1c(C(=O)Nc2ccccc2Br)oc2ccc(S(=O)(=O)N3CCCCCC3)cc12,-4,0,4,3,1
Cc1ccc2nc(N(CCCN(C)C)C(=O)CN3C(=O)c4ccccc4C3=O)sc2c1,44*,3,-20,1,-15
COC(=O)c1nnn(-c2nonc2N)c1COc1ccc(C=O)cc1OC,2,0,-3,-4,1
Cc1cc(C)nc(/N=C2\NC(=O)CC(C(=O)O)N2c2ccc(Cl)cc2)n1 (stereo not drawn),-2,0,-62*,2,-9
CCOCCCNC(=O)C1CCCN(Cc2nc(-c3ccc(CC)cc3)oc2C)C1 (stereo not drawn),3,-1,-2,32*,-4
O=C(NCCN1CCN(c2cccc(Cl)c2)CC1)C1COc2ccccc2C1 (stereo not drawn),8,0,-86*,23,-5
Cc1ccc(CNC(=O)c2ccc3c(O)c(S(=O)(=O)c4ccc(Cl)cc4)c(=O)[nH]c3c2)cc1,1,0,6,7,-6
COc1ccc(-c2nn(-c3ccccc3)cc2/C=N/NS(=O)(=O)c2ccccc2)cc1,2,-1,4,-6,-1
C=CCN(Cc1nc(-c2ccc(OC)c(OC)c2)oc1C)C1CCS(=O)(=O)C1 (stereo not drawn),0,0,13,1,0
CC(=O)Nc1ccc(NC(=O)C(C)OC(=O)/C(C#N)=C/c2ccc(N(C)C)cc2)cc1 (stereo not drawn),84*,24,-5,-2,-3
CC(C)(C)C(=O)N1CCN(c2ccc(Cl)cc2[N+](=O)[O-])CC1,4,0,-7,2,-2
CCN(CC(=O)Nc1ccc(NC(C)=O)cc1)C(=O)c1ccc(NC2CC2)c([N+](=O)[O-])c1,2,0,-17,1,0
CN(C)C(=O)c1ccc(NC(=O)c2cccc(S(=O)(=O)N3CCCCCC3)c2)cc1,3,0,-5,3,-3
COc1ccc(OCCNC(=S)Nc2cccc3ccccc23)cc1,3,0,-39*,0,-4
SMILES,D1 ag,TRHR agonist,D1 antagonist,TRHR enhancer,D1 PAM
COc1cc(OC)c(OC)cc1CNCCCSc1nnnn1C,1,0,-7,-4,-1
COc1cccc(C(=O)NC(=O)Nc2cc(C)on2)c1,9,1,8,1,1
O=C(CNc1ccccc1)N/N=C/c1c[nH]c2ccccc12,7,-1,-4,2,1
Cc1csc(SCC(=O)N(C)C2CCS(=O)(=O)C2)n1 (stereo not drawn),4,0,-6,1,-2
COc1ccccc1OC(C)C(=O)N1CCC(Cc2ccccc2)CC1 (stereo not drawn),3,-1,-10,3,-7
Cc1ccc(CNC(=O)c2ccc(N3CCCC3)c(NC(=O)Nc3ccc(F)c(Cl)c3)c2)cc1,0,0,8,-1,0
Cc1nnc(SC(C)C(=O)Nc2ccc(Cl)cn2)n1Cc1ccccc1 (stereo not drawn),2,0,30,2,0
N#CC(Sc1ccccn1)c1ccc(Cl)cc1Cl (stereo not drawn),3,0,-4,-4,-4
O=C(NCCc1csc(-c2ccc(F)cc2)n1)c1cccs1,-2,-1,-13,2,-4
Cc1ccc2c(c1)cc1c(=O)n(Cc3ccc(Cl)cc3)nc(C)n12,3,1,1,1,-2
CCN(CC)CCNC(=O)Cn1c(=O)c2cccn2c2ccc(F)cc21,3,1,-12,1,-2
Cc1ccccc1CCN1CCCC(CN(C)CC(C)(C)C)C1 (stereo not drawn),-4,0,-54*,-2,-4
Cc1cc2oc(C(=O)N(Cc3ccccc3)C3CCS(=O)(=O)C3)cc(=O)c2cc1C (stereo not drawn),0,0,-7,6,3
CCCNCC(O)COc1ccccc1C(=O)CCc1ccccc1 (stereo not drawn),.,2,-52*,-9,.
c1ccc(CCCCN2CCN=C2Nc2ccccc2)cc1,5,0,3,32*,1
O=C(CCCN1C(=O)c2ccccc2C1=O)N1CCOCC1,0,0,0,33*,6
COc1cc(N/N=C(\C)c2ccc(O)c(C)c2)nc(-c2ccccc2)n1,1,0,-4,34*,4
COc1ccc(S(=O)(=O)N2c3ccccc3OCC2C(C)(C)C)cc1 (stereo not drawn),4,1,-63*,-4,-8
Cc1cc(NC(=O)N2CCC(CN3CCOCC3)CC2)ccc1Br,8,-1,-12,12,-1
O=S(=O)(NCc1ccc(C(F)(F)F)cc1)c1ccc(-n2cnnn2)cc1,10,0,-39*,-12,-5
COc1ccc(C2=C/C(=C\c3cccc(OC(C)=O)c3)C(=O)O2)cc1,81*,11,-31*,-2,-7
COc1ccc(NC(=O)c2cc3c(=O)n(Cc4cccnc4)ccc3nc2C)cc1Cl,1,-1,-1,1,-3
Clc1ccc2c(c1)C(N1CCNCC1)=Nc1ccccc1O2,20,1,-71*,8,-6
Brc1ccc(-c2cn3cc(Cc4ccccc4)sc3n2)cc1,0,0,-9,-5,-2
COc1ccccc1NS(=O)(=O)c1cccc(NC(=O)Nc2cccc(Cl)c2)c1,12,2,-39*,-6,-13
